Assay results as given in PubChem BioAssay (NCI).
The panel holds about 83,000 compounds, 20% with a hit somewhere; the sample as a whole holds those more often.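 For each line, cells grew in 96-well plates with the test compound present at a single concentration for 48 hours.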 Unmarked numbers belong to inactive results. Activity calls are given as the source filed them. Rule for the calls: active = growth percent below 10; inactive = the rest.

Key:
Test in all cases: NCI-60 one-dose screen, 48 h (100 = growth as untreated, 0 = no growth, -100 = all killed)
Conditions in all cases: 10 µM unless noted
[1] = test system: SK-MEL-2 melanoma
[2] = test system: EKVX NSCLC
[3] = test system: SN12C renal
[4] = test system: UO-31 renal
[5] = test system: TK-10 renal
[6] = test system: ACHN renal
[7] = test system: CAKI-1 renal
[8] = test system: A498 renal
[9] = test system: CCRF-CEM leukemia
[10] = test system: MOLT-4 leukemia

Compound | growth [1] | growth [2] | growth [3] | growth [4] | growth [5] | growth [6] | growth [7] | growth [8] | growth [9] | growth [10]
CCOC(=O)C(COS(C)(=O)=O)(COS(C)(=O)=O)C(=O)OCC | 114% | 102% | 104% | 95.7% | 111% | 103% | 100% | 97.5% | 105% | 96.3%
CC(=O)N(CCCCCCN(C(C)=O)C(C)=O)C(C)=O | 117% [100 µM] | 106% [100 µM] | 103% [100 µM] | 98.1% [100 µM] | 116% [100 µM] | 104% [100 µM] | 98.7% [100 µM] | 108% [100 µM] | 103% [100 µM] | 113% [100 µM]
CCOC(OCC)C(=O)c1ccccc1 | 88.8% | 109% | 101% | 82.6% | 84.1% | 99.3% | 107% | 94% | 99.8% | 124%
C1Cc2onc(-c3noc4c3CCC4)c2C1 | 124% | 104% | 96.2% | 87.9% | 105% | 114% | 94.5% | 136% | 101% | 110%
COc1cccc(C(=O)O)c1OC | 99.3% | 91.9% | 96.6% | 86.5% | 96.2% | 93% | 97.4% | 97.4% | 107% | 110%
COc1cc(OC)c2cc(C(=O)c3ccc(C#N)cc3)c(=O)oc2c1 | 103% | 110% | 81.6% | 84.7% | 97.7% | 95.2% | 84.6% | 99.1% | 101% | 103%
C/C(Cc1ccccc1)=N\O | 104% | 116% | 107% | 102% | 103% | 106% | 115% | 103% | -29.9% (active) | 5.17% (active)
CCCCCC/C=C\CCCCCCCCCc1cc(O)cc(OC)c1O | -25.5% (active) | 14.5% | 8.94% (active) | -19.1% (active) | 24.3% | 12.7% | -29.1% (active) | -18.5% (active) | -0.181% (active) | 2.69% (active)
CCNc1ncnc2[nH]ncc12 | 101% | 88.6% | 96.9% | 99.7% | 102% | 98.2% | 93% | 96.9% | 30.1% | 134%
NNc1ncccn1 | 90.2% | 102% | 103% | 83.5% | 92.2% | 105% | 102% | 91.7% | 109% | 110%
Cc1cc(Cc2ccccc2)c(O)c(Cc2ccccc2)c1 | 111% | 112% | 79.7% | 64.6% | 98.8% | 92.9% | 80.5% | 98.6% | 98.2% | 64.6%
N#Cc1ccc2nc[nH]c2c1 | 102% | 104% | 110% | 91.4% | 108% | -68.5% (active) | 95% | 98.7% | 115% | 109%
COc1ccc(C(=O)C(=O)c2ccccc2)cc1 | 110% | 102% | 98.7% | 95.3% | 108% | 101% | 99.9% | 97.5% | -54.2% (active) | 101%
NCC(O)C(O)C(O)C(O)CO (stereo not drawn) | 96.4% | 102% | 96.2% | 93.2% | 88.5% | 105% | 88.6% | 98.6% | 89.8% | 101%
COc1cccc(N=CNc2cccc(OC)c2)c1 | 86.3% | 99.4% | 101% | 91.1% | 113% | 86.2% | 87.7% | 93.2% | 94.7% | 90.9%
CCc1ccccc1C(=O)N(CC)CC | 123% | 96.6% | 105% | 91.1% | 106% | 104% | 99.7% | 86.1% | 97.5% | 96.4%
CC1CC(C)S(=O)(=O)C1 (stereo not drawn) | 112% | 108% | 108% | 101% | 103% | 103% | 106% | 122% | 101% | 91.3%

Compound | growth [1] | growth [2] | growth [3] | growth [4] | growth [5] | growth [6] | growth [7] | growth [8] | growth [9] | growth [10]
c1ccc(-c2ccc3ccccc3c2)cc1 | 76.6% | 103% | 96.1% | 85.2% | 97.7% | 88.9% | 97.9% | 84% | 99.6% | 80.8%
CCCc1cccc(CCC)c1NC(=O)Nc1cc(Cl)cc(Cl)c1 | 106% | 109% | 91% | 69.7% | 106% | 101% | 83.5% | 95.9% | 91.6% | 101%
CC1CN(CCO)CC(C)O1 (stereo not drawn) | 133% | 102% | 93.8% | 90.7% | 106% | 107% | 93.5% | 114% | 100% | 105%
NC(CO)(CO)c1ccccc1 | 107% | 113% | 108% | 88.6% | 96.9% | 112% | 96.1% | 101% | 90% | 108%
O=C(N/N=C\c1ccc(Cl)cc1Cl)c1ccncc1 | 94.4% | 101% | 98.7% | 90.7% | 91.4% | 105% | 99% | 95.8% | 99.6% | 94.5%
O=C(NCCc1ccccc1)/C(=C\c1ccc(Cl)cc1Cl)NC(=O)c1ccccc1 | 114% | 96% | 96.1% | 88.5% | 96.6% | 98.9% | 92.9% | 87.5% | 97.9% | 94.7%
c1ccc2c(NCCCN3CCN(CCCNc4c5ccccc5nc5ccccc45)CC3)c3ccccc3nc2c1 | -76.8% [100 µM] (active) | -48.6% [100 µM] (active) | -35.9% [100 µM] (active) | -27.6% [100 µM] (active) | -9.59% [100 µM] (active) | -60.9% [100 µM] (active) | -15.5% [100 µM] (active) | -31.9% [100 µM] (active) | -0.0236% [100 µM] (active) | -5.28% [100 µM] (active)
c1cc(CNCCNCc2ccncc2)ccn1 | 104% | 99.6% | 98.5% | 83.7% | 105% | 109% | 91.3% | 116% | – | 84.1%
COc1ccc2c(ccc[n+]2C)c1 | 103% | 84.7% | 104% | 86.5% | 102% | 98.5% | 96.4% | 107% | 98.3% | 111%
Cn1c(=O)[nH]c2ccccc2c1=O | 111% | 71.6% | 96.4% | 95.5% | 94.3% | 105% | 85.3% | 129% | 108% | 122%
CN(C)c1ccc2nc3ccc(=[N+](C)C)cc-3oc2c1 | 58.1% | 29.8% | -39.7% (active) | 65.1% | 70% | 70.5% | 70.3% | 94.8% | – | 4.76% (active)
O=C1NC(=O)/C(=C\c2ccncc2)N1 | 104% | 95.5% | 95.9% | 95.5% | 105% | 97.9% | 100% | 94.1% | 105% | 111%
C[C@H](CCC[C@H](C)OS(=O)(=O)c1ccccc1)OS(=O)(=O)c1ccccc1 | 98.8% | 95.2% | 99.3% | 78.8% | 103% | 106% | 92.6% | 133% | 120% | 115%
COc1cc(C(=O)N2CCN(c3ccccc3)CC2)c2ccccc2n1 | 3.61% (active) | 51.6% | 36.8% | 44.9% | 57.1% | 60.6% | 36.2% | 32.3% | 29.3% | 29.9%
O=C(NC1CCCCC1)c1ccc(Cl)cc1 | 115% | 98.5% | 103% | 94.7% | 102% | 104% | 102% | 82.4% | 98.4% | 95.2%
CN1CCCN(C(c2ccccc2)c2ccc(Cl)cc2)CC1 (stereo not drawn) | 117% | 94.8% | 101% | 76.3% | 78.3% | 98.7% | 77.5% | 56.1% | 103% | 89.5%
